Test results as given in PMC7862700, “An all-to-all approach to the identification of sequence-specific readers for epigenetic DNA modifications on cytosine”.

Legend:
Experiment in all cases: DAPPL (digital affinity profiling via proximity ligation, sequencing); 10 mM Tris-HCl pH 7.5, 50 mM NaCl, 1 mM DTT, 4% glycerol, room temperature, 30 min; GST-TFs on glutathione beads, 16-mer random dsDNA library, 0.1% formaldehyde crosslink after washing; high values mean tight binding
Settings in all cases: protein: recombinant; tags: N-terminal GST; dsDNA, one strand shown
[1] = target: T1, FLI1 (Homo sapiens, UniProt Q01543 1-452)
T1 sequence: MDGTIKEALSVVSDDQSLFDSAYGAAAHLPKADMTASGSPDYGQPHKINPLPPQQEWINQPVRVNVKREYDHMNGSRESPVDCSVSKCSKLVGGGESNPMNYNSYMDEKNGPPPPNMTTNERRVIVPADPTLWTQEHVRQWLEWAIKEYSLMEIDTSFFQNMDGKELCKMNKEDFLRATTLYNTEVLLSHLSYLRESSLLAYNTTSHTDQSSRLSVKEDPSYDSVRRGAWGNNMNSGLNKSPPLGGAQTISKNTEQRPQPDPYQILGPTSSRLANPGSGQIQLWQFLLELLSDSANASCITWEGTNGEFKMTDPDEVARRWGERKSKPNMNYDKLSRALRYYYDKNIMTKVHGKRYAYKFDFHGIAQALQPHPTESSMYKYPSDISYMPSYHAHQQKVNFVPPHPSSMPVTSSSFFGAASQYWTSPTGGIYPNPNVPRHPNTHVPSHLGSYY
Procedure, shortened: (§1)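 Human transcription factors carrying a GST fusion were produced in yeast, bound to glutathione beads, tagged with DNA barcodes and pooled together with a tag-only sample. Each pool was held with 200 nmole of a random double-stranded 16-mer DNA library in Tris/NaCl/DTT/glycerol buffer for 30 min at room temperature, then washed, crosslinked in 0.1% formaldehyde, proximity-ligated with BsaI/T4 ligase (1 h, 37 °C), PCR-amplified and sequenced on an Illumina NextSeq500. Binding signal is the read frequency of each hexamer for a given factor divided by its frequency in the tag-only sample.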

[2] = target: T2, ELK1 (Homo sapiens, UniProt P19419 1-428)
T2 sequence: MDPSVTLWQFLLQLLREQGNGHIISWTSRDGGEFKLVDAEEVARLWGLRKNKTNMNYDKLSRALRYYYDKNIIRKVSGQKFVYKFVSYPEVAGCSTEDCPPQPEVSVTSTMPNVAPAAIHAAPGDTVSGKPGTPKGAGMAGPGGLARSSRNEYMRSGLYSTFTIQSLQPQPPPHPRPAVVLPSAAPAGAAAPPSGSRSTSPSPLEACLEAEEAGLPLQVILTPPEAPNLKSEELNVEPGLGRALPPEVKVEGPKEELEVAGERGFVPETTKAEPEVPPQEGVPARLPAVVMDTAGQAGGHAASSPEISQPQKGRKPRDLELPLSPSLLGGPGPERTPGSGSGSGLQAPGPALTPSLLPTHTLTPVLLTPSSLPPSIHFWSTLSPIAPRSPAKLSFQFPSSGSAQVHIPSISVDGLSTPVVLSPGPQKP
Procedure, shortened: as §1

[3] = target: T3, GABPA (Homo sapiens, UniProt Q06546 1-454)
T3 sequence: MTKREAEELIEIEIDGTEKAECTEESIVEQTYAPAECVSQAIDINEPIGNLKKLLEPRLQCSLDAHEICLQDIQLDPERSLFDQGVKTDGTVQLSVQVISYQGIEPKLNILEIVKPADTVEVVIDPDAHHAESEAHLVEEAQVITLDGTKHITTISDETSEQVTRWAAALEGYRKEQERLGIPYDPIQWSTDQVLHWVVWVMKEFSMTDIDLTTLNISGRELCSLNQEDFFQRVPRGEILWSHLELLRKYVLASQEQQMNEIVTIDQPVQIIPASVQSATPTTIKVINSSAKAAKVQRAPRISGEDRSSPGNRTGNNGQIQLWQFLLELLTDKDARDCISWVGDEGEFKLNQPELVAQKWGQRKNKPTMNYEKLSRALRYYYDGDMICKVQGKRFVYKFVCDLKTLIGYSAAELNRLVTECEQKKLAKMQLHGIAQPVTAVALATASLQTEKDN
Procedure, shortened: as §1

[4] = target: T4, ERG (Homo sapiens, UniProt P11308 1-479)
T4 sequence: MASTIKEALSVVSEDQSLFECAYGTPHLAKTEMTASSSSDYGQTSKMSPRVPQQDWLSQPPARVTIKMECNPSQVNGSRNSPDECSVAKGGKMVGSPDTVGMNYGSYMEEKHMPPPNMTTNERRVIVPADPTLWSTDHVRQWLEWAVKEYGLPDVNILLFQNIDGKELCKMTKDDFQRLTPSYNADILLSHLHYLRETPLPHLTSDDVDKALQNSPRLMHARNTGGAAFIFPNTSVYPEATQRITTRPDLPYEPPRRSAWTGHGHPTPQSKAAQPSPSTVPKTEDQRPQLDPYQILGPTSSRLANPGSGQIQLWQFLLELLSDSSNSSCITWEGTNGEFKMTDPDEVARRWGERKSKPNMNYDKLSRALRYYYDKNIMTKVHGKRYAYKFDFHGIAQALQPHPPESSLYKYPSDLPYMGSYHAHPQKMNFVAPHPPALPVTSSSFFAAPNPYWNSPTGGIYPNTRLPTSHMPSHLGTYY
Procedure, shortened: as §1

[5] = target: ELF1 (Homo sapiens, UniProt P32519 1-619)
Procedure, shortened: as §1

[6] = target: T5, EHF (Homo sapiens, UniProt Q9NZC4 1-300)
T5 sequence: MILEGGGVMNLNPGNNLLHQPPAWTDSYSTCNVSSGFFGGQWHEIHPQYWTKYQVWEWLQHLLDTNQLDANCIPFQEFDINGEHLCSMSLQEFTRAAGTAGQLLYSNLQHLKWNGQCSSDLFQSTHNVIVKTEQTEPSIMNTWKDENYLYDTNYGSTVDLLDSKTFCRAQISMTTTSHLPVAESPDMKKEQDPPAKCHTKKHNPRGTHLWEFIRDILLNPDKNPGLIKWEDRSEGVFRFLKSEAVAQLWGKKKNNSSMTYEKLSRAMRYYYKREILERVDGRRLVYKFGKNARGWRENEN
Procedure, shortened: as §1

[7] = target: SPI1 (Homo sapiens, UniProt P17947 1-270)
Procedure, shortened: as §1

[8] = target: SPIB (Homo sapiens, UniProt Q01892 1-262)
Procedure, shortened: as §1

[9] = target: T6, ELK3 (Homo sapiens, UniProt P41970 1-407)
T6 sequence: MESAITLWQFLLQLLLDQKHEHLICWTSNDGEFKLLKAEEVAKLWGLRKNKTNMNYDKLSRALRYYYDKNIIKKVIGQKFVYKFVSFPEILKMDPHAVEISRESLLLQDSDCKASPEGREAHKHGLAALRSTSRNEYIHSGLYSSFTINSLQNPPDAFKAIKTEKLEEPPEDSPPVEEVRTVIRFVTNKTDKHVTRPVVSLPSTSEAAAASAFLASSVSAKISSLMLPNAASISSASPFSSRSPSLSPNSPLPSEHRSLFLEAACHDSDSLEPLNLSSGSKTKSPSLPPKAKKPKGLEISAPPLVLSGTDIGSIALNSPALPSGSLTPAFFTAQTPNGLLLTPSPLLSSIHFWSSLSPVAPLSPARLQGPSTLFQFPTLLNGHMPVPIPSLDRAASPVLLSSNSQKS
Procedure, shortened: as §1

SPIB, sequence (Q01892 whole entry): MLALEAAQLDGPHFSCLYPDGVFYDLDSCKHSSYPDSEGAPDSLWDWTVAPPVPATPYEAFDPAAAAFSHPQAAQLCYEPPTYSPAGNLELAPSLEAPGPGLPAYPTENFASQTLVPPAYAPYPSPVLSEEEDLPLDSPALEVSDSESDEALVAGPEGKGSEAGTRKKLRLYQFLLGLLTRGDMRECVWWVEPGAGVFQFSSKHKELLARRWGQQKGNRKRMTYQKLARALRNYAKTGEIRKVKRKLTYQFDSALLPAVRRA
ELF1, sequence (P32519 whole entry): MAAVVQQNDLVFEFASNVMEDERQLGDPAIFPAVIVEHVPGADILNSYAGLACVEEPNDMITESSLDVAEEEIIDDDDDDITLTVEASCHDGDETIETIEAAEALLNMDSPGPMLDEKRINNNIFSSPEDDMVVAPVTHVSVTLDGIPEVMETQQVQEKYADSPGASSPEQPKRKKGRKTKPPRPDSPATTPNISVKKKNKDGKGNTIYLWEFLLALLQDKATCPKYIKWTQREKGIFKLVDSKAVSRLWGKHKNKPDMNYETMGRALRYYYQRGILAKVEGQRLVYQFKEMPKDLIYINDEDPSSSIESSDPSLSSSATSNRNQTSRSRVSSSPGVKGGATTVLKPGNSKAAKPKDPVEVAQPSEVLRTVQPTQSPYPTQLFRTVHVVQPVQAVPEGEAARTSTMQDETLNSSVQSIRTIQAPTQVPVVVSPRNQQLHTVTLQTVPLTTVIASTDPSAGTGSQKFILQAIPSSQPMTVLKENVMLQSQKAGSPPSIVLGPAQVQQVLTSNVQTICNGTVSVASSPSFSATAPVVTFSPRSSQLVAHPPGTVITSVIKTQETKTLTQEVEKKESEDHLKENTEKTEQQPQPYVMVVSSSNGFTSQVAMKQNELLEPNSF

Row | Sequence | binding signal [1] | binding signal [2] | binding signal [3] | binding signal [4] | binding signal [5] | binding signal [6] | binding signal [7] | binding signal [8] | binding signal [9]
1 | CGACCT | 1.44 fold enrichment (6-mer frequency, TF over GST control) | 1.44 fold enrichment (6-mer frequency, TF over GST control) | 1.54 fold enrichment (6-mer frequency, TF over GST control) | 1.46 fold enrichment (6-mer frequency, TF over GST control) | 1.6 fold enrichment (6-mer frequency, TF over GST control) | 1.39 fold enrichment (6-mer frequency, TF over GST control) | 1.4 fold enrichment (6-mer frequency, TF over GST control) | 1.63 fold enrichment (6-mer frequency, TF over GST control) | 1.7 fold enrichment (6-mer frequency, TF over GST control)
2 | GATGCG | 1.07 fold enrichment (6-mer frequency, TF over GST control) | 1.14 fold enrichment (6-mer frequency, TF over GST control) | 1.16 fold enrichment (6-mer frequency, TF over GST control) | 1.16 fold enrichment (6-mer frequency, TF over GST control) | 1.11 fold enrichment (6-mer frequency, TF over GST control) | 1.16 fold enrichment (6-mer frequency, TF over GST control) | 1.14 fold enrichment (6-mer frequency, TF over GST control) | 1.19 fold enrichment (6-mer frequency, TF over GST control) | 1.1 fold enrichment (6-mer frequency, TF over GST control)
3 | AAGCGG | 1.13 fold enrichment (6-mer frequency, TF over GST control) | 1.05 fold enrichment (6-mer frequency, TF over GST control) | 1.11 fold enrichment (6-mer frequency, TF over GST control) | 1.1 fold enrichment (6-mer frequency, TF over GST control) | 1.11 fold enrichment (6-mer frequency, TF over GST control) | 1.15 fold enrichment (6-mer frequency, TF over GST control) | 1.81 fold enrichment (6-mer frequency, TF over GST control) | 1.03 fold enrichment (6-mer frequency, TF over GST control) | 1.11 fold enrichment (6-mer frequency, TF over GST control)
4 | AAATTC | 1.31 fold enrichment (6-mer frequency, TF over GST control) | 1.31 fold enrichment (6-mer frequency, TF over GST control) | 1.4 fold enrichment (6-mer frequency, TF over GST control) | 1.24 fold enrichment (6-mer frequency, TF over GST control) | 1.31 fold enrichment (6-mer frequency, TF over GST control) | 1.32 fold enrichment (6-mer frequency, TF over GST control) | 1.26 fold enrichment (6-mer frequency, TF over GST control) | 1.33 fold enrichment (6-mer frequency, TF over GST control) | 1.42 fold enrichment (6-mer frequency, TF over GST control)
5 | CACTGT | 1.12 fold enrichment (6-mer frequency, TF over GST control) | 1.09 fold enrichment (6-mer frequency, TF over GST control) | 1.17 fold enrichment (6-mer frequency, TF over GST control) | 1.14 fold enrichment (6-mer frequency, TF over GST control) | 1.16 fold enrichment (6-mer frequency, TF over GST control) | 1.19 fold enrichment (6-mer frequency, TF over GST control) | 1.11 fold enrichment (6-mer frequency, TF over GST control) | 1.22 fold enrichment (6-mer frequency, TF over GST control) | 1.03 fold enrichment (6-mer frequency, TF over GST control)
6 | ACTCTA | 1.42 fold enrichment (6-mer frequency, TF over GST control) | 1.46 fold enrichment (6-mer frequency, TF over GST control) | 1.52 fold enrichment (6-mer frequency, TF over GST control) | 1.39 fold enrichment (6-mer frequency, TF over GST control) | 1.52 fold enrichment (6-mer frequency, TF over GST control) | 1.56 fold enrichment (6-mer frequency, TF over GST control) | 1.5 fold enrichment (6-mer frequency, TF over GST control) | 1.45 fold enrichment (6-mer frequency, TF over GST control) | 1.38 fold enrichment (6-mer frequency, TF over GST control)
7 | TTTTTA | 1.23 fold enrichment (6-mer frequency, TF over GST control) | 1.2 fold enrichment (6-mer frequency, TF over GST control) | 1.23 fold enrichment (6-mer frequency, TF over GST control) | 1.25 fold enrichment (6-mer frequency, TF over GST control) | 1.35 fold enrichment (6-mer frequency, TF over GST control) | 1.37 fold enrichment (6-mer frequency, TF over GST control) | 1.47 fold enrichment (6-mer frequency, TF over GST control) | 1.37 fold enrichment (6-mer frequency, TF over GST control) | 1.3 fold enrichment (6-mer frequency, TF over GST control)
